# Records with an inconclusive call do not appear. Activity calls are given as the source filed them. The calls were made as follows, unless noted: active = hit-call score of the fitted dose curve at least 0.9, where 1 is the maximum; inactive = score below 0.9.
# Columns and labels:
# [1] = read-out: solute carrier (SLCO1B1), SLCO1B1 (gene 10599); assay: LTEA_HepaRG_SLCO1B1: Life Technologies and Expression Analysis (LTEA) Assay for solute carrier (SLCO1B1) using HepaRG (AID 2283530); conditions: mRNA level, 48 h; actives raise or lower the signal
# Outline: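 Gain or loss of SLCO1B1 mRNA is fitted against the 0.5% DMSO vehicle in human HepaRG liver cells treated 48 h at up to 100 uM in half-log steps. Expression comes from qRT-PCR normalized to endogenous controls.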
# [2] = read-out: sulfotransferase 2A1 (SULT2A1), SULT2A1 (gene 6822); assay: LTEA_HepaRG_SULT2A1: Life Technologies and Expression Analysis (LTEA) Assay for sulfotransferase 2A1 (SULT2A1) using HepaRG (AID 2283531); conditions: mRNA level, 48 h; actives raise or lower the signal
# Outline: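 Cells were plated and cultured 48 h, switched to serum-free induction medium, then dosed in duplicate for 48 h (8 concentrations, max 100 uM). RNA was isolated and SULT2A1 expression measured by qRT-PCR; gain or loss of signal fitted relative to DMSO.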
# [3] = read-out: Transforming Growth Factor (TGFA), TGFA (gene 7039); assay: LTEA_HepaRG_TGFA: Life Technologies and Expression Analysis (LTEA) Assay for Transforming Growth Factor (TGFA) using HepaRG (AID 2283532); conditions: mRNA level, 48 h; actives raise or lower the signal
# Outline: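 HepaRG (human liver line), 48 h exposure, 8 conc. half-log down from 100 uM, 0.5% DMSO vehicle, duplicates; serum-free induction medium. TGFA mRNA by TaqMan qRT-PCR, ACTB/GAPDH/POLR2A normalization; gain/loss fit vs DMSO.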
# [4] = read-out: Transforming Growth Factor (TGFB1), TGFB1 (gene 7040); assay: LTEA_HepaRG_TGFB1: Life Technologies and Expression Analysis (LTEA) Assay for Transforming Growth Factor (TGFB1) Transporter using HepaRG (AID 2283533); conditions: mRNA level, 48 h; actives raise or lower the signal
# Outline: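 Expression change of TGFB1 in human HepaRG cells is measured after a 48 h chemical exposure, up to 100 uM in 0.5% DMSO vehicle. Curves are fitted in both directions relative to the DMSO baseline.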
# TIMP1, TIMP1 (gene 7076) = assay: LTEA_HepaRG_TIMP1: Life Technologies and Expression Analysis (LTEA) Assay for TIMP1 using HepaRG (AID 2283534); conditions: mRNA level, 48 h; actives raise or lower the signal;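 also: TaqMan qRT-PCR signal normalized to ACTB GAPDH and POLR2A housekeeping genes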
# Outline: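 We dosed human liver HepaRG cultures for 48 hours with up to 100 uM test chemical and measured TIMP1 expression by qRT-PCR. Activity in either direction is fitted relative to the 0.5% DMSO vehicle.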
# [5] = read-out: Tumor necrosis factor receptor 1 (TNFRSF1A), TNFRSF1A (gene 7132); assay: LTEA_HepaRG_TNFRSF1A: Life Technologies and Expression Analysis (LTEA) Assay for Tumor necrosis factor receptor 1 (TNFRSF1A) using HepaRG (AID 2283535); conditions: mRNA level, 48 h; actives raise or lower the signal
# Outline: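 Expression of TNFRSF1A in human HepaRG liver cells was measured by qRT-PCR 48 h after chemical dosing (maximum 100 uM). Bidirectional curve fitting used 0.5% DMSO as baseline.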
# [6] = read-out: Thyroid Hormone Responsive (THRSP), THRSP (gene 7069); assay: LTEA_HepaRG_THRSP: Life Technologies and Expression Analysis (LTEA) Assay for Thyroid Hormone Responsive (THRSP) using HepaRG (AID 2283536); conditions: mRNA level, 48 h; actives raise or lower the signal
# Outline: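 mRNA induction or loss relative to 0.5% DMSO vehicle was fitted bidirectionally across an eight-point curve whose highest exposure was 100 uM. Human HepaRG liver cells received chemicals in duplicate over 48 h before RNA extraction.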
# [7] = read-out: Cellular tumor antigen p53 (Homo sapiens) (UniProt P04637); assay: LTEA_HepaRG_TP53: Life Technologies and Expression Analysis (LTEA) Assay for Tumor Protein P53 (TP53) using HepaRG (AID 2283537); conditions: mRNA level, 48 h; actives raise or lower the signal
# Outline: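 Read-out is TP53 transcript level by microfluidic qRT-PCR, normalised to three housekeeping genes and fitted bidirectionally against DMSO. Human HepaRG cells received compounds for 48 h, highest concentration 100 uM.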
# [8] = read-out: UDP glucuronosyltransferase (UGT1A1), UGT1A1 (gene 54658); assay: LTEA_HepaRG_UGT1A1: Life Technologies and Expression Analysis (LTEA) Assay for UDP glucuronosyltransferase (UGT1A1) using HepaRG (AID 2283538); conditions: mRNA level, 48 h; actives raise or lower the signal
# Outline: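 Readout is UGT1A1 transcript level by qRT-PCR, normalized to three housekeeping genes, after 48 h chemical treatment of HepaRG cells. Concentrations ran from 100 uM down in half-log steps with 0.5% DMSO, and gain or loss relative to DMSO was fitted.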
# [9] = read-out: UDP glucuronosyltransferase (UGT1A6), UGT1A6 (gene 54578); assay: LTEA_HepaRG_UGT1A6: Life Technologies and Expression Analysis (LTEA) Assay for UDP glucuronosyltransferase (UGT1A6) using HepaRG (AID 2283539); conditions: mRNA level, 48 h; actives raise or lower the signal
# Outline: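 Endpoint is UGT1A6 transcript induction or loss in a human liver cell line, quantified by TaqMan qRT-PCR 48 h after dosing. Concentrations ran from 100 uM downward in half-log steps in 0.5% DMSO; activity was fitted in both directions versus vehicle.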
# [10] = read-out: X-box binding protein 1 (XBP1), XBP1 (gene 7494); assay: LTEA_HepaRG_XBP1: Life Technologies and Expression Analysis (LTEA) Assay for X-box binding protein 1 (XBP1) using HepaRG (AID 2283540); conditions: mRNA level, 48 h; actives raise or lower the signal
# Outline: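 Human HepaRG monolayers receive test chemical for 48 h across an eight-point half-log series starting at 100 uM. XBP1 mRNA gain or loss is scored against DMSO by qRT-PCR.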
# [11] = LTEA_HepaRG_LDH_cytotoxicity: Cytotoxicity Assessment in the Life Technologies and Expression Analysis (LTEA) Assay (AID 2283563; active = hit-call score of the fitted dose curve at least 0.9, where 1 is the maximum)
# Outline: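 Human HepaRG hepatic cells are treated with test chemicals for 48 h at up to 100 uM in 0.5% DMSO. Cytotoxicity is scored from medium LDH against the vehicle control.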
# [12] = TOX21_p53_BLA_p2_viability: Viability Assessment in the Tox21 HCT-116 p53 Agonism Beta-lactamase Assay, Phase 2 (AID 2283591; active = hit-call score of the fitted dose curve at least 0.9, where 1 is the maximum;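 also: actives lower the ATP signal meaning cytotoxicity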)
# Outline: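 Cytotoxicity readout: CellTiter-Glo ATP luminescence, 30 min at room temperature, after the beta-lactamase read. Cells were HCT116 exposed 16 h at 37C to compounds pin-transferred at 217-fold dilution from DMSO stocks.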
# [13] = target: Cellular tumor antigen p53 (Homo sapiens) (UniProt P04637); assay: TOX21_p53_BLA_p2_ratio: Tox21 HCT-116 p53 Agonism Beta-lactamase Assay, Ratio, Phase 2 (AID 2283592; active = hit-call score of the fitted dose curve at least 0.9, where 1 is the maximum)
# Sequence of Cellular tumor antigen p53 (Homo sapiens) (P04637 whole entry, looked up): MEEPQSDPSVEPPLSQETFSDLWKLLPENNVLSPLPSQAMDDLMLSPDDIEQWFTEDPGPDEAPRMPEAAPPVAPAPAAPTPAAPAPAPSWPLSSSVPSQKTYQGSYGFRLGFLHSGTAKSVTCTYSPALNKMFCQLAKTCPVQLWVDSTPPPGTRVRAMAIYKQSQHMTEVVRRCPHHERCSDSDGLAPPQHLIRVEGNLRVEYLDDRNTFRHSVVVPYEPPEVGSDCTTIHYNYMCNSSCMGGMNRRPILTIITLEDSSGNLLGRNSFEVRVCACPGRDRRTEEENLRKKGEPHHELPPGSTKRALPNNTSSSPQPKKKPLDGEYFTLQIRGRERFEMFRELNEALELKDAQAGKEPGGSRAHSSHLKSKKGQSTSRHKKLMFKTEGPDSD
# Outline: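 An inducible beta-lactamase reporter in HCT116 cells signals p53 pathway activation. After 16 h chemical exposure at 37C, cells load CCF4-AM substrate for 2 h at room temperature; activity is the cleaved/uncleaved emission ratio relative to DMSO.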
# [14] = TOX21_p53_BLA_p3_viability: Viability Assessment in the Tox21 HCT-116 p53 Agonism Beta-lactamase Assay, Phase 3 (AID 2283593; active = hit-call score of the fitted dose curve at least 0.9, where 1 is the maximum;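 also: cells exposed to compound for 16 h before reading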)
# Outline: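 Cellular ATP was quantified by CellTiter-Glo luminescence, read after 30 min at room temperature. Beforehand, HCT116 cells (4000/well) received compound 5 h post-seeding, 217-fold diluted from DMSO, then incubated 16 h at 37C.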
# [15] = target: Cellular tumor antigen p53 (Homo sapiens) (UniProt P04637); assay: TOX21_p53_BLA_p3_ratio: Tox21 HCT-116 p53 Agonism Beta-lactamase Assay, Ratio, Phase 3 (AID 2283596; active = hit-call score of the fitted dose curve at least 0.9, where 1 is the maximum)
# Outline: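 HCT116 p53-bla cells (4000/well) given compound in DMSO (217-fold dilution) after 5 h, incubated 16 h at 37C. CCF4-AM substrate 2 h at room temperature; 460/530 nm emission ratio, gain fitted against DMSO.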
# [16] = target: Cellular tumor antigen p53 (Homo sapiens) (UniProt P04637); assay: TOX21_p53_BLA_p5_ratio: Tox21 HCT-116 p53 Agonism Beta-lactamase Assay, Ratio, Phase 5 (AID 2283599; active = hit-call score of the fitted dose curve at least 0.9, where 1 is the maximum)
# Outline: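 Beta-lactamase reporter ratio (blue 460 nm over green 530 nm, 405 nm excitation) after 2 h CCF4-AM loading, in HCT-116 cells exposed 16 h at 37 C to compounds pinned at 217-fold dilution. Increases relative to DMSO baseline scored.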
# [17] = TOX21_p53_BLA_p5_viability: Viability Assessment in the Tox21 HCT-116 p53 Agonism Beta-lactamase Assay, Phase 5 (AID 2283600; active = hit-call score of the fitted dose curve at least 0.9, where 1 is the maximum)
# Outline: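 Counter-readout for cytotoxicity: ATP-dependent luminescence from CellTiter-Glo, read in the beta-lactamase wells after 30 min at RT, following a 16 h compound exposure at 37C.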
# [18] = TOX21_p53_BLA_p4_viability: Viability Assessment in the Tox21 HCT-116 p53 Agonism Beta-lactamase Assay, Phase 4 (AID 2283597; active = hit-call score of the fitted dose curve at least 0.9, where 1 is the maximum;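 also: hits lower the luminescence signal meaning cytotoxicity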)
# Outline: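 Compound exposure of HCT116 cells lasts 16 h at 37C, 5% CO2, with DMSO stocks diluted 217-fold. Cellular ATP is then quantified by CellTiter-Glo luminescence after 30 min at room temperature.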
# [19] = ATG_XTT_Cytotoxicity: Cytotoxicity Assessment in the Attagene TRANS-FACTORIAL HepG2 Assay (AID 2283584; active = hit-call score of the fitted dose curve at least 0.9, where 1 is the maximum)
# Outline: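 Transfect HepG2 with GAL4-UAS reporter units, dose compound, incubate 24 h, then measure viable cell number by XTT. Fit concentration response against DMSO baseline.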
smiles,measurement,setting,value
Nc1c(Cl)c(F)nc(OCC(=O)O)c1Cl,outcome,[1],inactive
same,outcome,[2],inactive
same,outcome,[3],inactive
same,outcome,[4],inactive
same,outcome,"TIMP1, TIMP1 (gene 7076)",inactive
same,outcome,[5],inactive
same,outcome,[6],inactive
same,outcome,[7],inactive
same,outcome,[8],inactive
same,outcome,[9],inactive
same,outcome,[10],inactive
same,outcome,[11],inactive
same,outcome,[12],inactive
same,outcome,[13],inactive
same,outcome,[14],inactive
same,outcome,[15],inactive
same,outcome,[16],inactive
same,outcome,[17],inactive
Cc1ccc(N=CN(C)C=Nc2ccc(C)cc2C)c(C)c1,outcome,[1],inactive
same,outcome,[2],inactive
same,outcome,[4],inactive
same,outcome,"TIMP1, TIMP1 (gene 7076)",inactive
same,outcome,[5],inactive
same,outcome,[6],inactive
same,outcome,[7],inactive
same,AC50,[8],39.3 µM (active)
same,outcome,[9],inactive
same,outcome,[10],inactive
same,outcome,[11],inactive
same,outcome,[12],inactive
same,outcome,[13],inactive
same,outcome,[14],inactive
same,outcome,[15],inactive
same,outcome,[18],inactive
same,outcome,[16],inactive
same,outcome,[17],inactive
COP(=S)(OC)Oc1ccc([N+](=O)[O-])c(C)c1,outcome,[1],inactive
same,outcome,[2],inactive
same,outcome,[4],inactive
same,outcome,"TIMP1, TIMP1 (gene 7076)",inactive
same,outcome,[5],inactive
same,outcome,[6],inactive
same,outcome,[7],inactive
same,AC50,[8],11.5 µM (active)
same,outcome,[9],inactive
same,outcome,[10],inactive
same,outcome,[11],inactive
same,outcome,[19],inactive
same,outcome,[12],inactive
same,outcome,[14],inactive
same,outcome,[15],inactive
same,outcome,[18],inactive
same,outcome,[16],inactive
same,outcome,[17],inactive
CC(C)C1(C)N=C(c2ncccc2C(=O)O)NC1=O (stereo not drawn),outcome,[1],inactive
same,outcome,[2],inactive
same,outcome,[3],inactive
same,outcome,[4],inactive
same,outcome,"TIMP1, TIMP1 (gene 7076)",inactive
same,outcome,[5],inactive
same,outcome,[6],inactive
same,outcome,[7],inactive
same,outcome,[8],inactive
same,outcome,[9],inactive
same,outcome,[10],inactive
same,outcome,[11],inactive
same,outcome,[15],inactive
same,outcome,[18],inactive
same,outcome,[16],inactive
same,outcome,[17],inactive
CNC(=O)N(C)c1nnc(C(C)(C)C)s1,outcome,[1],inactive
same,outcome,[2],inactive
same,outcome,[3],inactive
same,outcome,[4],inactive
same,outcome,"TIMP1, TIMP1 (gene 7076)",inactive
same,outcome,[5],inactive
same,outcome,[6],inactive
same,outcome,[7],inactive
same,outcome,[8],inactive
same,outcome,[9],inactive
same,outcome,[10],inactive
same,outcome,[11],inactive
same,outcome,[12],inactive
same,outcome,[15],inactive
same,outcome,[18],inactive
same,outcome,[16],inactive
same,outcome,[17],inactive
CCOP(=S)(OCC)Oc1nc(Cl)n(C(C)C)n1,outcome,[1],inactive
same,outcome,[2],inactive
same,outcome,[3],inactive
same,outcome,[4],inactive
same,outcome,"TIMP1, TIMP1 (gene 7076)",inactive
same,outcome,[5],inactive
same,AC50,[6],26.1 µM (active)
same,outcome,[7],inactive
same,AC50,[8],12.5 µM (active)
same,outcome,[9],inactive
same,outcome,[10],inactive
same,outcome,[11],inactive
same,outcome,[13],inactive
same,outcome,[15],inactive
same,outcome,[16],inactive
CC(C)=CC1C(C(=O)OCc2coc(Cc3ccccc3)c2)C1(C)C (stereo not drawn),outcome,[1],inactive
same,outcome,[2],inactive
same,outcome,[3],inactive
same,outcome,[4],inactive
same,outcome,"TIMP1, TIMP1 (gene 7076)",inactive
same,outcome,[5],inactive
same,outcome,[6],inactive
same,AC50,[8],39.4 µM (active)
same,outcome,[9],inactive
same,outcome,[10],inactive
same,outcome,[11],inactive

# Source: PubChem BioAssay (EPA / NIEHS)
